# Data: ChEMBL document CHEMBL1201862, “PubChem BioAssay data set” (2004)
# The campaign covered roughly 58,000 […]. About 3,600 (6.2%) were called active. Rule as the data show it: active = GI50 up to about 1.1 µM and inactive = higher. A selection follows. Results with a measured potency or affinity are listed apart.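 Tested at 5 concentrations; 48 h exposure; 96-well plates; endpoints linearly interpolated, else capped at highest concentration. GI50: concentration for 50% inhibition of growth.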
# System: OVCAR-8
# Experiment: NCI tumour cell line growth inhibition, 48 h
row,Substance,GI50 [µM]
1,"[Bis(aminomethyl)dimethylsilane]tetrachloroplatinum(IV), CHEMBL2146190",12
2,"mu-(1,7-nanodiamine-N,N')bis-(cis-aminedichloroplatimum (II)), CHEMBL2146215",52.6
3,"CISPLATIN, CHEMBL11359",4.52
4,"[Bis(aminomethyl)diethylsilane]tetrachloroplatinum(IV), CHEMBL2146203",3.53
5,"[Bis(aminomethyl)ethylmethylsilane]tetrachloroplatinum(IV), CHEMBL2146192",3.7
6,"[Bis(aminomethyl)tetramethylenesilane]tetrachloropaltinum(IV), CHEMBL2146189",6.01
7,"cis-Bis[[(trimethylsilyl)methyl]amino]tetrachloroplatinum(IV), CHEMBL2146191",2.44
8,"[Bis(aminomethyl)dimethylsilane]dichloroplatinum (II), CHEMBL2146201",29.8
9,"[Bis(aminomethyl)pentamethylenesilane]tetrachloropaltinum(IV), CHEMBL2146204",2.17
10,"[Bis(aminomethyl)tetramethylenesilane]dichloropaltinum(II), CHEMBL2146205",17
11,"[Bis(aminomethyl)pentamethylenesilane]dichloropaltinum(II), CHEMBL2146202",2.05
